Assay [1] relates to DLD1. The experiment in a line: cell viability (CellTiter-Glo) relative to plate median (fraction of plate median); higher = more viable cells. The conditions noted are these: 10 µM, treatment time 24 h. The procedure, abridged:
(§1)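 Each value averages two independent replicates in which the well signal was normalised to the plate median (webcellHTS2, additive, without log transformation). The signal was firefly luciferase or CellTiterGlo luminescence, read on parallel plates with a Tecan F500. The cells were colorectal cancer lines with stable lentiviral TCF/Wnt firefly luciferase reporters in 384-well plates, dosed 24 h after seeding with kinase inhibitor library compounds at a final 10 µM for 24 h.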
For orientation: ATP-based viability assays read luminescence as a measure of living cells.

Assay [2] concerns HCT116. The assay is described as above. The conditions noted are these: 10 µM; treatment time 24 h; reporter: TCF4/Wnt. The procedure, abridged: as §1
The subject of assay [3] is SW480. The assay is described as above. As to conditions: 10 µM; treatment time 24 h; reporter: 7TFP. The procedure, abridged: as §1
The test system of assay [4] is DLD1. The experiment in a line: TCF/Wnt firefly luciferase reporter signal relative to plate median (fraction of plate median); higher = higher Wnt reporter signal. The conditions noted are these: 10 µM, treatment time 24 h. The procedure, abridged:
as §1
On the technique in general: Reporter assays use an easily measured gene product as a stand-in for the process of interest.

The test system of assay [5] is HCT116. The description is as above. The conditions noted are these: 10 µM; treatment time 24 h; reporter: TCF4/Wnt. The procedure, abridged: as §1
For assay [6], the system named is SW480. The description is as above. As to conditions: 10 µM; treatment time 24 h; reporter: 7TFP. The procedure, abridged:
as §1

Where a name gives a salt, the structure may show the parent alone. ± gives the standard deviation of the averaged measurements.

Consider `O=C(NCc1ccccc1)c1csc(Nc2ccncn2)n1` [Thiazovivin], for which the cell viability with DLD1 [1] (reporter: 7TFP) was 1.14 ± 0.085; in the assay on DLD1 [1] (reporter: TCF4/Wnt), 1.13 ± 0.071; in the assay on HCT116 [2], 1.16 ± 0.021; with SW480 [3] it was 1.145 ± 0.0071. Further, the “TCF/Wnt firefly luciferase reporter signal” value was 1.13 in the assay on DLD1 [4] (reporter: 7TFP), 0.78 ± 0.18 in the assay with DLD1 [4] (reporter: TCF4/Wnt), 1.78 ± 0.028 in the assay on HCT116 [5] and 1.205 ± 0.0071 in the assay with SW480 [6].

For `CCc1cccc(CC)c1NC(=O)N1Cc2[nH]nc(NC(=O)c3ccc(N4CCN(C)CC4)cc3)c2C1`, the cell viability in the assay on DLD1 [1] (reporter: 7TFP) turned out to be 1.05 ± 0.2; in the assay on DLD1 [1] (reporter: TCF4/Wnt) it was 1.055 ± 0.0071; with HCT116 [2], 0.954 ± 0.093; in the assay on SW480 [3], 1.1 ± 0.078. For the same molecule, the “TCF/Wnt firefly luciferase reporter signal” value in the assay on DLD1 [4] (reporter: 7TFP) came out at 1.26 ± 0.014; in the assay on DLD1 [4] (reporter: TCF4/Wnt), 1.09 ± 0.057; in the assay with HCT116 [5], 0.996 ± 0.19; in the assay with SW480 [6], 0.794 ± 0.039.

`OCCn1cc(-c2ccc3c(c2)CC/C3=N\O)c(-c2ccncc2)n1`: the cell viability with DLD1 [1] (reporter: 7TFP) worked out at 1.05 ± 0.15; with DLD1 [1] (reporter: TCF4/Wnt) it was 0.992 ± 0.11; with HCT116 [2], 0.979 ± 0.059; with SW480 [3] it was 1.145 ± 0.0071. Also, the “TCF/Wnt firefly luciferase reporter signal” value with DLD1 [4] (reporter: 7TFP) stood at 1.5 ± 0.53; in the assay with DLD1 [4] (reporter: TCF4/Wnt), 1.45 ± 0.085; with HCT116 [5], 1.62 ± 0.45; in the assay with SW480 [6] it was 1.7 ± 0.092.

Regarding `CC[C@@H]1C(=O)N(C)c2cnc(Nc3ccc(C(=O)NC4CCN(C)CC4)cc3OC)nc2N1C1CCCC1`, the cell viability was 0.736 ± 0.16 with DLD1 [1] (reporter: 7TFP), 0.863 ± 0.04 in the assay with DLD1 [1] (reporter: TCF4/Wnt), 0.56 ± 0.13 in the assay on HCT116 [2] and 0.897 ± 0.067 in the assay with SW480 [3]. Further, the “TCF/Wnt firefly luciferase reporter signal” value with DLD1 [4] (reporter: 7TFP) was 1.97 ± 0.2; in the assay with DLD1 [4] (reporter: TCF4/Wnt), 2.25 ± 0.078; in the assay on HCT116 [5], 0.983 ± 0.93; in the assay on SW480 [6], 1.36 ± 0.48.

With `Cn1cnc2c(F)c(Nc3ccc(Br)cc3Cl)c(C(=O)NOCCO)cc21` [AZD6244 (Selumetinib)], the cell viability was 1.11 ± 0.042 with DLD1 [1] (reporter: 7TFP), 1.08 ± 0.035 in the assay on DLD1 [1] (reporter: TCF4/Wnt), 0.914 ± 0.066 with HCT116 [2] and 1.125 ± 0.0071 in the assay with SW480 [3]. The “TCF/Wnt firefly luciferase reporter signal” value with DLD1 [4] (reporter: 7TFP) turned out to be 1.45 ± 0.021; with DLD1 [4] (reporter: TCF4/Wnt), 1.42 ± 0.16; in the assay on HCT116 [5], 0.99 ± 0.52; in the assay with SW480 [6] it was 1.34 ± 0.72.

In the case of `N#CC[C@H](C1CCCC1)n1cc(-c2ncnc3[nH]ccc23)cn1`, the cell viability in the assay on DLD1 [1] (reporter: 7TFP) came to 1.115 ± 0.0071; in the assay with DLD1 [1] (reporter: TCF4/Wnt), 1.13 ± 0.057; in the assay with HCT116 [2], 1.09; in the assay on SW480 [3] it was 0.9755 ± 0.0021. For the same molecule, the “TCF/Wnt firefly luciferase reporter signal” value in the assay on DLD1 [4] (reporter: 7TFP) was 1.05 ± 0.15; in the assay on DLD1 [4] (reporter: TCF4/Wnt), 1.025 ± 0.0071; with HCT116 [5], 1.13 ± 0.042; with SW480 [6] it was 1.09 ± 0.042.

As for `Cc1ccc(Nc2nccc(N(C)c3ccc4c(C)n(C)nc4c3)n2)cc1S(N)(=O)=O` [Pazopanib HCl], the cell viability in the assay with DLD1 [1] (reporter: 7TFP) is 1.11 ± 0.23; with DLD1 [1] (reporter: TCF4/Wnt), 1.03 ± 0.073; with HCT116 [2] it was 1.065 ± 0.0071; in the assay on SW480 [3] it was 0.846 ± 0.018. Also, the “TCF/Wnt firefly luciferase reporter signal” value in the assay with DLD1 [4] (reporter: 7TFP) stood at 1.125 ± 0.0071; in the assay with DLD1 [4] (reporter: TCF4/Wnt), 1.06 ± 0.19; with HCT116 [5] it was 1.14 ± 0.028; in the assay on SW480 [6], 0.931 ± 0.087.

Regarding `CC1(C)CNc2cc(NC(=O)c3cccnc3NCc3ccncc3)ccc21` [Motesanib Diphosphate], the cell viability with DLD1 [1] (reporter: 7TFP) worked out at 1.015 ± 0.0071; in the assay on DLD1 [1] (reporter: TCF4/Wnt), 0.978 ± 0.074; in the assay with HCT116 [2], 1.08 ± 0.021; in the assay on SW480 [3], 0.8805 ± 0.0021. The “TCF/Wnt firefly luciferase reporter signal” value amounted to 1.14 ± 0.12 in the assay on DLD1 [4] (reporter: 7TFP), 0.952 ± 0.17 in the assay with DLD1 [4] (reporter: TCF4/Wnt), 1.19 ± 0.19 in the assay with HCT116 [5] and 0.971 ± 0.11 in the assay on SW480 [6].

Take `COc1ccc2c(Oc3ccc(NC(=O)c4c(C)n(CC(C)(C)O)n(-c5ccccc5)c4=O)nc3)ccnc2c1`: the cell viability in the assay with DLD1 [1] (reporter: 7TFP) amounted to 1.15 ± 0.19; in the assay with DLD1 [1] (reporter: TCF4/Wnt), 1.01 ± 0.016; in the assay on HCT116 [2], 1.12; with SW480 [3] it was 0.921 ± 0.08. Besides, the “TCF/Wnt firefly luciferase reporter signal” value came out at 0.92 ± 0.35 in the assay on DLD1 [4] (reporter: 7TFP), 0.99 ± 0.057 in the assay with DLD1 [4] (reporter: TCF4/Wnt), 1.22 ± 0.078 with HCT116 [5] and 1.05 ± 0.078 with SW480 [6].

As for `N#Cc1c(O)c2c(-c3ccc(-c4ccccc4O)cc3)csc2[nH]c1=O`, the cell viability in the assay with DLD1 [1] (reporter: 7TFP) stood at 1.13 ± 0.014; in the assay on DLD1 [1] (reporter: TCF4/Wnt), 1.13 ± 0.071; in the assay with HCT116 [2] it was 1.25; with SW480 [3], 0.922 ± 0.052. Moreover, the “TCF/Wnt firefly luciferase reporter signal” value in the assay on DLD1 [4] (reporter: 7TFP) worked out at 1.03 ± 0.014; in the assay on DLD1 [4] (reporter: TCF4/Wnt), 0.96 ± 0.2; with HCT116 [5], 1.08 ± 0.064; with SW480 [6], 0.976 ± 0.16.

Take `CN1CCN(C2CCN(C(=O)Nc3cc(Oc4ccc(NC(=O)C5(C(=O)Nc6ccc(F)cc6)CC5)c(F)c4)ccn3)CC2)CC1` [Golvatinib (E7050)]: the cell viability is 0.964 ± 0.18 in the assay on DLD1 [1] (reporter: 7TFP), 0.904 ± 0.011 in the assay with DLD1 [1] (reporter: TCF4/Wnt), 1.07 ± 0.064 in the assay with HCT116 [2] and 1.16 ± 0.064 in the assay with SW480 [3]. The “TCF/Wnt firefly luciferase reporter signal” value in the assay on DLD1 [4] (reporter: 7TFP) stood at 0.719 ± 0.03; in the assay on DLD1 [4] (reporter: TCF4/Wnt), 0.728 ± 0.028; in the assay on HCT116 [5] it was 0.915 ± 0.12; in the assay on SW480 [6], 1.06 ± 0.12.

Source of the values: the supplement of paper PMC6522484.
